Data reported in PubChem BioAssay AID2289 (National Center for Advancing Translational Sciences (NCATS), 2010).
In all, about 340,000 compounds went through this assay and about 3,300 (0.97%) were called active. Another 9% or so got no clear call; they are omitted. Calls follow the shape of the dose curve; as a rule, active = well fitted inhibition curve with a large enough effect; inconclusive = small, poorly fitted or top-dose-only effect, or effect the other way; inactive = flat fitted curve, though single readings scatter. Some of the results follow.

Assay: qHTS Assay for Modulators of miRNAs and/or Inhibitors of miR-21; also: nearly all actives have a fitted effect of over 55% in size
Conditions: HeLa miR-21-FLuc reporter, luciferase luminescence, 48 h; actives lower the signal
Method in brief: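 HeLa cells endogenously expressing miR-21, stably carrying CMV-driven firefly luciferase with a downstream miR-21 binding site, 2000 cells/well. Titrations up to approximately 40 uM, 48 hours; luciferase luminescence read.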
Potency is read from the fitted curve at half-maximal effect.

Potency, active:
O=C(Nc1sc2c(c1C(=O)NCc1ccco1)CCCC2)c1cc(=O)c2ccccc2o1 5.85 µM
COc1ccc(OCc2cc(C(=O)N(C)Cc3nnc(C)o3)no2)c(Cl)c1 14.7 µM
Cc1nnc(CN(C)C(=O)c2cc(COc3ccc(F)cc3Cl)on2)o1 13.1 µM
Cc1cc(CN(C)C(=O)c2cc(COc3ccc(F)cc3Cl)on2)n[nH]1 10.4 µM
S=C(c1ccc(-c2ccc(Cl)c(Cl)c2)o1)N1CCOCC1 1.47 µM
S=C(c1ccc(-c2cccc(Cl)c2)o1)N1CCCCC1 1.31 µM
N#CCCN1CCN(C(=S)c2ccc(-c3cccc(Cl)c3)o2)CC1 13.1 µM
O=[N+]([O-])c1cccc(-c2ccc(C(=S)N3CCOCC3)o2)c1 1.04 µM
S=C(c1ccc(-c2cccc(Cl)c2)o1)N1CCOCC1 3.69 µM
COCCN=C1NN=C(c2ccc(C)c([N+](=O)[O-])c2)CS1 4.14 µM
C=C(C)CSc1nncn1/N=C/c1ccc(OC)cc1 11.7 µM
C=CCSc1nncn1/N=C/c1ccc(OC)cc1 2.61 µM
Cn1cccc1-c1nc2ccc([N+](=O)[O-])cc2[nH]1 2.07 µM
O=[N+]([O-])c1ccc2nc(-c3ccncc3)[nH]c2c1 18.5 µM
Fc1cc2nc(-c3ccncc3)[nH]c2cc1F 16.5 µM
COc1cc(OC)cc(C(=O)Nc2ccc3nc4n(c(=O)c3c2)CCCCC4)c1 2.33 µM
Cc1ccc(CNC(=O)c2ccc3c(c2)nc2n3CCCC2)cc1 18.5 µM
COc1ccc(-c2cc3nc4n(c(=O)c3s2)CCCCC4)cc1 0.369 µM
CC1CCn2c(nc3cc(C(=O)NCc4ccccc4)ccc32)C1 (configuration not stated) 7.36 µM
CCOc1ccc(CNC(=O)c2ccc3c(c2)nc2n3CCCCC2)cc1 2.07 µM
COc1ccc(CNC(=O)c2ccc3c(c2)nc2n3CCCCC2)cc1 4.65 µM
COc1ccc(N=C2C(=Nc3ccc(OC)cc3)N(c3ccccc3)C(=S)N2C(=O)c2ccc(Cl)cc2)cc1 5.21 µM
COc1ccc(-c2csc(NC(=O)COC(=O)c3ccco3)n2)cc1 3.69 µM
CCc1ccc(-c2csc(NC(=O)COC(=O)CCc3nc4ccccc4s3)n2)cc1 2.07 µM
CCc1ccc(-c2csc(NC(=O)Oc3ccccc3)n2)cc1 3.69 µM
Cc1nc(N)sc1N=Nc1ccc(F)cc1 4.65 µM
Cc1nc(N)sc1N=Nc1ccccc1C(F)(F)F 5.21 µM
Cc1nc(N)sc1N=Nc1ccc(Br)cc1 0.736 µM
COCCN(CCOC)c1ncnc2c1cnn2-c1ccc(Cl)cc1 7.36 µM
CCCCN(c1ccccc1)c1ncnc2c1cnn2-c1ccc(Cl)cc1 5.85 µM
Cc1cccc(-n2ncc3c(N(CCO)CCO)ncnc32)c1 5.21 µM
CCN(c1ccccc1)c1ncnc2c1cnn2-c1ccccc1 7.36 µM
Cc1ccc2c(c1)c1cccc3c1n2CCN3CCC(N)=O 6.56 µM
CC(=O)N1CCn2c3ccc(C)cc3c3cccc1c32 14.7 µM
Clc1ccc(OCc2nc(-c3ccncc3)no2)c(Br)c1 1.65 µM
CC(Oc1ccc(Cl)cc1Cl)c1nc(-c2ccccn2)no1 (configuration not stated) 6.56 µM
Clc1cc(Cl)c(OCc2nc(-c3ccccn3)no2)cc1Cl 0.736 µM
CC(C)(C)c1ccc(OCc2nc(-c3ccccn3)no2)c(Br)c1 1.65 µM
Nc1cnc(Nc2ccc(Br)cc2)nc1N 11.7 µM
Cc1ccc2c(c1)-c1nc3ccccc3cc1C2=NC1CCCCC1 0.656 µM
CCCCn1cnc2c(sc3nc4c(cc32)CSC(C)(C)C4)c1=O 0.585 µM
CC(C)CCn1cnc2c(sc3nc4c(cc32)CSC(C)(C)C4)c1=O 0.293 µM
O=C(COc1ccccc1)Nc1ccc(Cl)cc1Cl 5.85 µM
COc1ccc(C(=O)COc2ccccc2C#N)cc1 4.65 µM
COc1cccc(NC(=O)COc2ccc(C)cc2)c1 7.36 µM
NC(=O)c1ccccc1NC(=O)COc1ccc(Cl)cc1 4.65 µM
Cc1ccc(OCC(=O)Nc2ccccc2C(N)=O)cc1 1.17 µM
COC(=O)c1ccc(OCC(=O)c2cccc(OC)c2)cc1 10.4 µM
Cc1sc2c(c1C)C(=O)NC(c1ccccc1F)N2 (configuration not stated) 7.36 µM
Cc1ccc(OCCOc2ccc(Br)cc2)c([N+](=O)[O-])n1 5.85 µM
COc1ccc(OCCOc2ccc(C)nc2[N+](=O)[O-])cc1 13.1 µM
COc1ccc(OCCOc2ccccc2[N+](=O)[O-])cc1 6.56 µM
Cc1ccc(OCCOc2cccc(Br)c2)c([N+](=O)[O-])n1 6.56 µM
O=C(O)c1cccc(-c2nnn(Cc3ccccc3)n2)c1 2.33 µM
O=C(O)c1cccc(-c2nnn(Cc3ccccc3Cl)n2)c1 0.414 µM
COc1ccc(CNC(=O)c2ccc(C(C)(C)C)cc2)cc1 5.85 µM
CC(C)(C)c1ccc(C(=O)NCc2ccccc2)cc1 14.7 µM
CC(C)(C)c1ccc(C(=O)NCCC(=O)N2CCCC2)cc1 2.33 µM
CCCc1nn(C)c(C(=O)Nc2ccc3ccccc3c2)c1Cl 7.36 µM
CCCc1nn(C)c(C(=O)Nc2ccccc2)c1Cl 1.85 µM
CCCc1nn(C)c(C(=O)Nc2cccc(Cl)c2)c1Cl 7.36 µM
CCCc1nn(C)c(C(=O)Nc2cccc(C)c2)c1Cl 5.21 µM
CCC1CN(C(=O)Nc2cccc3c2CCCC3)c2cc(C)ccc2O1 (configuration not stated) 7.36 µM
COc1ccc(/C=C/c2nc3ccccc3n2Cc2ccc(OC)c(OC)c2)cc1 1.47 µM
C/C(=N\NC(=O)OC(C)(C)C)c1ccccc1Br 14.7 µM
CCOC(=O)c1cnn2c(C)cc(-c3ccc(F)cc3)nc12 4.14 µM
O=C(O)c1ccc(S(=O)(=O)c2ccc3c(c2)C(=O)N(NC(=O)c2ccccc2)C3=O)cc1 4.14 µM
COc1ccc(-c2cc(C(=O)N3CCCCCC3)no2)cc1OC 16.5 µM
COc1ccc(-c2cc(C(=O)N3CCCCC3)no2)cc1OC 7.36 µM
COc1ccc(-c2cc(C(=O)N3CCCC3)no2)cc1OC 5.85 µM
Cc1csc(NC(=O)/C=C/c2ccc(C)o2)n1 5.21 µM
Cc1ccc(/C=C/C(=O)Nc2ncc(C)s2)o1 1.04 µM
CCOC(=O)C(C)On1c(-c2ccc(Cl)cc2)nc2ccc([N+](=O)[O-])cc21 (configuration not stated) 3.69 µM
Cn1ccc(C(=O)Nc2ccc(Br)cc2Br)n1 0.521 µM
O=C(Nc1ccccc1-c1ccccc1)c1ccc(=O)[nH]n1 14.7 µM
Cc1ccc(NC(=O)c2cnccn2)c(Br)c1 5.85 µM
O=C(Nc1ccccc1-c1ccccc1)c1cnccn1 13.1 µM
CN(C)CCCN(C(=O)c1sc2ccccc2c1Cl)c1nc2ccc(F)cc2s1 9.27 µM
CCc1ccc2nc(N(Cc3cccnc3)C(C)=O)sc2c1 16.5 µM
CN(C)CCCN(C(=O)c1ccc2c(c1)OCCO2)c1nc2ccccc2s1 18.5 µM
O=C(c1ccc2c(c1)OCCO2)N(Cc1cccnc1)c1nc2ccc(F)cc2s1 4.14 µM
Cc1cc(C)nc(SCc2csc(-c3ccccc3)n2)n1 1.65 µM
COc1ccc(S(=O)(=O)Nc2ccccc2OC)cc1NC(=O)c1cc2ccccc2oc1=O 6.56 µM
COc1ccccc1NS(=O)(=O)c1cccc(NC(=O)c2cc3ccccc3oc2=O)c1 4.65 µM
COc1ccc(Cl)cc1NC(=O)Cn1ccn(Cc2ccc(C)cc2)c(=O)c1=O 7.36 µM
O=C(NCCCN1CCOCC1)c1cc(-c2cccs2)on1 16.5 µM
COCCNC(=O)c1cc(-c2cccs2)on1 13.1 µM
COCCNC(=O)c1cc(-c2cccc(Cl)c2)on1 4.14 µM
O=C(NCCN1CCOCC1)c1cc(-c2cccs2)on1 14.7 µM
O=C(NCCc1ccccc1)c1nc(-c2cccs2)no1 11.7 µM
COc1cc(/C=N/n2cnnc2)ccc1OCc1ccccc1 18.5 µM
Cc1n[nH]c(=S)n1/N=C/c1ccccc1OCc1ccc(Cl)cc1 14.7 µM
COc1cc(/C=N/n2c(C)n[nH]c2=S)ccc1OCc1ccccc1 6.56 µM
COc1cc(/C=N/n2cnnc2)ccc1OCc1ccc(C)cc1 4.14 µM
Cc1n[nH]c(=S)n1/N=C/c1ccc(OCc2ccc(Cl)cc2Cl)cc1 16.5 µM
CCOC(=O)c1cccc(NC(=O)c2cc(CN3CCCC3)on2)c1 2.33 µM
Cc1cc(C)cc(NC(=O)c2cc(CN3CCCC3)on2)c1 11.7 µM
COc1ccc2c(Sc3ccccc3)c(C(=O)NCCc3ccc(Cl)cc3)[nH]c2c1 0.464 µM
O=C(NCCc1ccccc1)c1ccc(Cl)cc1[N+](=O)[O-] 8.26 µM
O=C(NCCc1ccccc1)c1cccc([N+](=O)[O-])c1 8.26 µM
N#Cc1ccc(C2N=C(c3ccccc3)NO2)cc1 (configuration not stated) 0.585 µM
COc1ccc(C2N=C(c3ccccc3)NO2)cc1OC (configuration not stated) 5.21 µM
